# Compound activity deposited in PubChem BioAssay by National Center for Advancing Translational Sciences (NCATS).
# AMA1-RON2 inh – disrupts binding of P. falciparum AMA1 to RON2. AlphaScreen AMA1-biotinylated RON2 peptide binding. Potency, µM (highest dose often 58.2 µM), for inactives: at the highest dose activity change, negative = inhibition, usual class: inhibitors. actives 0.2% (n = 360,000); active means well fitted inhibition curve with a large enough effect; inconclusive means small, poorly fitted or top-dose-only effect; inactive means no such curve, though single readings can be large or run the other way;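 further: potency means the concentration at half of the fitted maximal effect; 0% = vehicle wells and -100% = peptide control; nearly all actives have a fitted effect of over 45% in size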
#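 AMA1 (3D7) with his tag at 25 nM final met compounds first, then biotinylated RON2 peptide at 25 nM; detection used donor plus acceptor beads, 10 µg/mL apiece, read by AlphaScreen after 30 min at room temperature.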
# SARS PLpro yeast-1 – SARS-CoV PLP inhibition in yeast; S. cerevisiae expressing SARS-CoV PLpro, growth rescue; Potency, µM (doses to about 32.9 µM), for inactives: at the highest dose activity, positive = growth rescue, usual class: activators; actives 0.19% (n = 330,000); AID 485353; further: potency means the concentration at half of the fitted maximal effect; 0% is about no effect; nearly all actives have a fitted effect of over 55% in size
# NS1 function inh – influenza NS1 inhibition; Potency, µM (highest dose often 46.1 µM), for the others: top-dose activity, positive = more growth; actives 0.4% (n = 270,000); further: potency means the concentration at half of the fitted maximal effect; actives are rising curves; nearly all actives have a fitted effect of over 50% in size
#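 A cell-based growth assay was used: compounds that relieve NS1-induced slow growth of budding yeast raise OD600. Assay medium was yeast nitrogen base with ammonium sulphate and -URA supplement, pH 6.0, with 2% galactose.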
# SARS PLpro yeast-2 – Validates SARS-CoV PLpro inhibitor hits in yeast; actives 19% (n = 1,000); calls only; yeast expressing SARS-CoV PLpro, growth phenotype rescue; shares compounds with SARS PLpro yeast-1; call rule not given here
# Starred values were filed as active, the others as inactive; i = inactive; ? = inconclusive; . = no result shown; + = active, no number; [ ] = another dose, or the depositor's remark. A selection: hits, their analogues and other compounds. The true share with any hit is near 0.65%. Unless noted, the call rests on the fitted dose curve.
SMILES,AMA1-RON2 inh,SARS PLpro yeast-1,NS1 function inh,SARS PLpro yeast-2
O=C(N/N=C/c1ccc(-n2ccnc2)cc1)c1cccs1,-2%,?,-2%,i
NC(=O)C(=O)NN=C1C2CC3CC(C2)CC1C3,19%,-6%,8%,.
N#Cc1ccc(-c2ccc(C3Nc4ccccc4C(=O)N3O)o2)cc1 (configuration not stated),.,2%,.,.
COc1cc(C2OC(=O)c3c2ccc(OC)c3OC)ccc1O (configuration not stated),.,6%,.,.
CCNC(=S)Nc1ccc(C)c(Cl)c1,-14%,?,-3%,+
CCN(CC(=O)Nc1ccc(NC(C)=O)cc1)C(=O)/C=C/c1c(C)nn(-c2ccc(F)cc2)c1C,27%,?,-5%,i
Cc1oc(-c2cccs2)nc1CS(=O)CC(=O)NCCCOC(C)C (configuration not stated),14%,-9%,7%,.
COCCN1CC(=O)N2C(c3cccc(OC)c3)c3[nH]c4ccccc4c3C[C@H]2C1=O (some centres not stated),-2%,1%,-2%,.
C=C(C)Cn1c(C2CC(=O)N(Cc3ccccc3)C2)nc2ccccc21 (configuration not stated),2%,-2%,-45%,.
O=C(NC1CCCCC1)C(c1ccco1)N(Cc1cccnc1)C(=O)C1COc2ccccc2O1 (configuration not stated),-2%,?,-16%,i
CN(C)c1cc[n+](CC(=O)Nc2ccccc2C(F)(F)F)cc1,13%,0%,-13%,.
Cc1ccc(S(=O)(=O)N2CCOCC2)cc1NC(=O)CSc1nnc2cc(C)c3ccccc3n12,-26%,6%,8%,.
O=C(CCS(=O)(=O)Cc1ccccc1F)NCCc1ccc(Cl)cc1,-1%,0%,2%,.
CCn1cc(C(=O)NCc2ccco2)c(=O)c2ccc(C)nc21,-6%,-2%,-4%,.
O=C(CSc1nc2ccccc2c(=O)n1CCCN1CCOCC1)Nc1ccccc1OC(F)F,-18%,2.8µM*,.,i
COc1ccc(C(c2nnnn2CCc2ccccc2)N2CCN(C3CCCC3)CC2)cc1 (configuration not stated),9%,3%,-5%,.
C[C@@H]1C[C@H]2[C@@H]3CCC4=CC(=O)C=C[C@]4(C)[C@@]3(F)[C@@H](O)C[C@]2(C)[C@H]1C(=O)CO,-2%,10µM*,9%,i
NC(=S)N/N=C/c1ccc2ccccc2c1,25%,5.6µM*,12%,+
CC(=O)N(C)c1ccc(NC(=O)Nc2ccc(C)c(C)c2)cc1,8%,2%,-12%,.
O=C(OCn1nnc2ccccc2c1=O)c1cc2ccccc2o1,-11%,-1%,9%,.
CC(Sc1nc2cc([N+](=O)[O-])ccc2n1-c1ccc(F)cc1)C(=O)NCc1ccc2c(c1)OCO2 (configuration not stated),8%,15%,?,.
COc1cccc(NS(=O)(=O)c2ccc3c(c2)CCCN3C(C)=O)c1,-9%,4%,-6%,.
O=C(NC1CCCC1)C(c1ccncc1)N(C(=O)c1csnn1)C1CCCC1 (configuration not stated),10%,1%,-6%,.
COc1cc(SC)ccc1C(=O)OCC(=O)N1CCCC1,-7%,3%,1%,.
Cc1ccc(-c2nc3ccccc3c(=O)n2-c2cc(C)ccn2)cc1,9%,4µM*,6%,i
SMILES,AMA1-RON2 inh,SARS PLpro yeast-1,NS1 function inh,SARS PLpro yeast-2
COc1ccccc1NC(=O)c1ccc(Br)o1,7%,-13%,-36%,.
CCCC(=O)NC(c1ccccc1Cl)c1ccc2cccnc2c1O (configuration not stated),47%,2.2µM*,-82%,+
Cc1ccccc1C(=O)NC1CC2CCCC(C1)N2CC(C)C (configuration not stated),0%,.,.,.
Cc1ccc(CNC(=O)CCSCc2cccc(F)c2)cc1,8%,-3%,-40%,.
CC(=O)c1sc(NC(=O)CN2C(=O)C3CC=CCC3C2=O)nc1-c1ccccc1 (configuration not stated),-18%,-7%,.,.
Cc1cc(C)c2nc(NNC(=O)c3ccc(S(=O)(=O)N4CC(C)CC(C)C4)cc3)sc2c1 (configuration not stated),53%,?,-10%,.
N#Cc1cccnc1N1CCN(C(C(=O)NC2CCCC2)c2ccc(F)cc2)CC1 (configuration not stated),6%,.,.,.
COc1cc(OC)c(OC)cc1/C=C1/Cc2ccccc2C1=O,0%,-3%,6%,.
C=CCN1C(=O)C(CC(=O)O)S/C1=N/N=C/c1ccc(N(CC)CC)cc1 (configuration not stated),4%,-10%,.,.
O=P(N1CCCCCC1)(N1CCCCCC1)N1CC1,-13%,.,.,.
CCOc1ccccc1NC(=O)COC(=O)C1CCC(=O)N1 (configuration not stated),?,-3%,.,.
Cc1ccc(NC(=O)C2CCCN(S(=O)(=O)c3cccc4cccnc34)C2)cc1 (configuration not stated),2%,2%,1%,.
Cc1ccnc(NC(c2ccccc2)c2ccc3cccnc3c2O)c1 (configuration not stated),-78%,.,.,.
CCOCCn1c(=O)c2c(nc3n2CCN3c2ccc(C)c(C)c2)n(C)c1=O,.,5%,.,.
Cc1cccc(C)c1NC(=O)CNC(=O)C(C)N1CCN(c2cccc(Cl)c2)CC1 (configuration not stated),18%,1%,.,.
CCOC(=O)/C=C1\NC(C)(C)Cc2cc(OC)c(OC)cc21,-19%,1%,2%,.
CCOc1ccc(Nc2oc(-c3cccc(Cl)c3)nc2C#N)cc1,-1%,?,-2%,?
CC1CSc2ccccc2NC1=S (configuration not stated),12%,10µM*,0%,+
COCCN(CC(=O)Nc1ccccc1C(F)(F)F)C(=O)/C=C/c1cc(Cl)c2c(c1)OCCO2,28%[11.6 µM],.,.,.
O=c1oc2ccccc2c2c1C1O[C@](c3ccsc3)(Cc3c1ccc1ccccc31)O2,.,-12%[6.58 µM],12%,.
CC(=O)Nc1cc2c(s1)c1cnn(Cc3ccccc3F)c(=O)c1n2C,.,-2%,.,.
Cc1cc(OCC(=O)N2CCCCCC2)ccc1[N+](=O)[O-],-3%,-4%,-4%,.
CC(=O)NC(c1ccco1)c1ccc2cccnc2c1O (configuration not stated),?,?,-78%,+
C=C(C)CNC(=S)N/N=C(\C)c1ccc(Cl)s1,8%,?,-18%,+
Cc1cc(=O)[nH]c(N/N=C/c2ccccn2)n1,-42%,?,6%,i
SMILES,AMA1-RON2 inh,SARS PLpro yeast-1,NS1 function inh,SARS PLpro yeast-2
C=CCN(C(=O)CCC(=O)Nc1cc(C)on1)C(C(=O)NC1CCCC1)c1ccc(CC)cc1 (configuration not stated),9%,2%,10%,.
Cc1ccc(/C=C/C(=O)OCC(=O)Nc2cccc(S(=O)(=O)N(C)C)c2)o1,5%[11.6 µM],3.2µM*,-13%,i
COc1ccc([C@]23Cc4cc(C#N)ccc4C(O2)c2c(cc(C)n(-c4ccccc4)c2=O)O3)cc1,.,0%[6.58 µM],25%,.
Cc1ccc(NC(=O)CS(=O)CC(=O)N(CC(=O)NC(C)(C)C)c2cccc(C)c2C)cc1 (configuration not stated),-5%,1%,-4%,.
COc1ccc(C)cc1NC(=O)CN(C)S(=O)(=O)c1cnc[nH]1,10%,?,7%,i
CCOc1ccc(OCCC(=O)N(CCCOC)c2c(N)n(Cc3ccccc3)c(=O)[nH]c2=O)cc1,-10%,?,.,i
Brc1ccc(C2N3CCCN23)cc1 (configuration not stated),6%,18µM*,15%,?
CC(=O)Nc1ccc(NC(=O)[C@@H](NC(=O)c2ccccc2F)C(C)C)cc1,28%,0%,-1%,.
Cc1[nH]c(=S)c(C#N)c(-c2ccccc2)c1C(=O)Nc1ccccc1,85%,-1%,0%,.
CCCCNC(=S)NC(=O)c1ccccc1Br,13%,11µM*,-13%,+
